Most compounds without a hit are left out; they make up all but 3.9% or so of the library.
D1 agonist: agonists of human D1 dopamine receptor | P21728 | HEK293 T-REx D1 cells, calcium flux, agonist mode | activation, % at 2 µM | hit rate 1% among 360,000; in the data active = activation above about 30%; note: 0% is about no effect
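Tetracycline-induced HEK293 TREx D1 cells, force-coupled to calcium signalling, were dye-loaded with a no-wash calcium kit. Compound was pin-added after a 10 s baseline. Fluorescence was read kinetically at 1 cycle/s for 180 s, with calcium rises flagged as agonism.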
D1 potentiator: potentiators of human D1 dopamine receptor | HEK293 TREx D1 cells, calcium flux, dopamine EC20 potentiation | potentiation, % at 10 µM | hit rate 0.036% among 360,000; in the data active = potentiation above about 30%; note: 0% is about no effect
Eya2 inh: Eya2 (human) phosphatase inhibition; O00167; Potency, µM (doses to about 76.9 µM), for the others: top-dose activity, negative = inhibition, hits mostly inhibitors; hit rate 0.006% among 330,000; recombinant Eya2, OMFP fluorescence dephosphorylation (OMFP is methylfluorescein phosphate); note: potency is the fitted concentration of half-maximal effect; % is set by controls: 0 for no effect and ±100 for the full control effect
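Eya2 (0.2 uM) preincubated 10 min at ambient with compound, then OMFP substrate added at 50 uM; 10 min reaction in 50 mM HEPES pH 7.5, 50 mM NaCl, 5 uM MgCl2, 0.05% BSA, 1 mM DTT. Fluorescence read at Ex 485/Em 525 nm.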
D1 antag: antagonists of human D1 dopamine receptor. P21728. HEK293 TREx D1 cells, calcium flux, dopamine EC80; stronger effect = lower value. hit rate 3.2% among 360,000. AID 504652. activity change, negative = inhibition, % at 10 µM; in the data active = activity change below about -30%; note: % is set by controls: 0 for no effect and ±100 for the full control effect
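Antagonism measured as reduced calcium response to an EC80 dopamine addition following 180 s compound pre-read; cells were inducible HEK293 Trex D1 plated overnight at 30 C, read kinetically at 1 cycle/sec.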
USP2a inh: inhibitors of human ubiquitin-specific protease USP2a; O75604; USP2 core, Ub-CHOP2 coupled fluorogenic reporter, 485/531; Potency, µM (highest dose often 38.3 µM), without a hit: at the highest dose activity change, negative = inhibition, actives largely listed as inhibitors; hit rate 0.01% among 330,000;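 note: potency is the fitted concentration of half-maximal effect; plate controls were DMSO wells for no effect and full inhibition by NEM control for full effect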
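USP2 core (10nM final) preincubated 30min RT with compound in 20mM Tris-HCl pH 8.0, 2mM CaCl2, 2mM beta-mercaptoethanol, 0.05% CHAPS; 25nM Ub-CHOP2 plus 25nM reporter substrate added, fluorescence (Ex485/Em531) read after 60min.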
GALK inhibitor: inhibitors of human galactokinase; Purified GALK, Kinase-Glo residual ATP luminescence; Potency, µM (doses to about 57.5 µM), inactives show top-dose activity change, negative = inhibition, actives largely listed as inhibitors; hit rate 0.007% among 270,000; P51570; AID 1868; note: potency is the fitted concentration of half-maximal effect; % is set by controls: 0 for no effect and ±100 for the full control effect
Target sequence (P51570 whole entry, looked up): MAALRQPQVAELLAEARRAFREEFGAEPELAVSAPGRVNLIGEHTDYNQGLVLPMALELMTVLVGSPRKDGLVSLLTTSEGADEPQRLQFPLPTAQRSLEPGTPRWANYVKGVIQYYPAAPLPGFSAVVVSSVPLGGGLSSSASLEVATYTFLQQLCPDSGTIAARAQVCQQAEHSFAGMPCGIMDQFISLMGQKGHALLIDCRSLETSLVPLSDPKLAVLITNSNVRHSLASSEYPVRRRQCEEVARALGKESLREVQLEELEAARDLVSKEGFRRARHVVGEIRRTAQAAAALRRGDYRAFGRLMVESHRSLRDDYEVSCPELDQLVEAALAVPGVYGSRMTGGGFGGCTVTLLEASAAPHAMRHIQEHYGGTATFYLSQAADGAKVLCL
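ATP-depletion format; final 35 uM ATP, 100 uM D-galactose, 5 nM enzyme; pH 8.0 HEPES/Mg2+ buffer; 60 min RT; luminescence read 10 min after detection reagent.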
Active calls of the source: *; ! = not confirmed by another sample. Unless noted, calls come from the whole dose curve; as a rule, active = well fitted inhibition curve with a large enough effect; inconclusive = small, poorly fitted or top-dose-only effect, or effect the other way; inactive = flat fitted curve, though single readings scatter.

How did COc1cccc(NC(=O)Cn2cc(C(=O)c3ccco3)c3ccccc32)c1 do in these assays?
D1 agonist: 4; D1 potentiator: -1; D1 antag: -4

Results for O=C(NCC1CCCN1S(=O)(=O)c1cccs1)c1ccc(Cl)cc1 (configuration not stated) ?
D1 agonist: 2; D1 potentiator: -3; Eya2 inh: 8%; D1 antag: 4; USP2a inh: 0%

What do the screens show for `CC(=O)Nc1sc2c(c1C(c1cccc(Cl)c1)N1CCN(CCO)CC1)CCCC2` (configuration not stated)?
D1 agonist: 15; D1 potentiator: -5; Eya2 inh: -12%; D1 antag: -30*; USP2a inh: 0%; GALK inhibitor: 1%

Results for COc1cccc(=O)c2c(C)n(CC(=O)c3ccccc3)c(C)c12 ?
D1 agonist: 6; D1 potentiator: -4; Eya2 inh: 11%; D1 antag: -33*; USP2a inh: 5%; GALK inhibitor: 4%

How did Cc1nn(-c2ccccc2)c(Cl)c1/C=N/NC(=O)c1ccncc1 do in these assays?
D1 agonist: 5; D1 potentiator: 0; Eya2 inh: -9%; D1 antag: -2; USP2a inh: -1%; GALK inhibitor: -4%

What do the screens show for `O=C1/C(=C/c2cccs2)Sc2ccccc21`?
D1 agonist: 3; D1 potentiator: 1; Eya2 inh: 10%; D1 antag: -93*; USP2a inh: 2%; GALK inhibitor: 3%

How did O=[N+]([O-])c1ccc2nc(-[n+]3c(-c4ccccc4)cc(-c4ccccc4)cc3-c3ccccc3)[nH]c2c1 do in these assays?
D1 agonist: 17; D1 potentiator: -7; Eya2 inh: -3%; D1 antag: 5; USP2a inh: -1%; GALK inhibitor: 3%

How did CC(=O)Nc1ccc(C(=O)Nc2ccc3c(c2)N(C2CCCC2)C(=O)c2ccccc2S3)cc1 do in these assays?
D1 agonist: 3; D1 potentiator: -1; D1 antag: 4

What do the screens show for `CCOc1cc(C2NC(=O)c3c(sc4c3CCN(C)C4)N2)ccc1OC(=O)c1ccc(F)cc1` (configuration not stated)?
D1 agonist: 8; D1 potentiator: -1; D1 antag: -23

What do the screens show for `Cc1cccc(NC(=O)Cn2c(=O)oc3cc(S(=O)(=O)NC4CCCC4)ccc32)c1`?
D1 agonist: 7; D1 potentiator: -6; D1 antag: -1

What do the screens show for `CC(=O)c1cccc(OCC(O)CNCCc2ccc(Cl)cc2)c1` (configuration not stated)?
D1 agonist: 26; D1 potentiator: -1; Eya2 inh: -2%; D1 antag: -6; USP2a inh: 0%; GALK inhibitor: 4%

What do the screens show for `COc1cccc(NC(=O)CN(CCc2ccccc2)S(=O)(=O)c2ccc(Cl)cc2)c1`?
D1 agonist: -1; D1 potentiator: 0; D1 antag: 0

How did COCCC(=O)N1CCC(Oc2ccc(C(=O)N3CCCC(OC)C3)cc2)CC1 (configuration not stated) do in these assays?
D1 agonist: 2; D1 potentiator: -5; Eya2 inh: 3%; D1 antag: -35*; USP2a inh: 4%; GALK inhibitor: -6%

What do the screens show for `O=C(O)C1C2CCC(O2)C1C(=O)NCc1ccc(Cl)cc1` (configuration not stated)?
D1 agonist: 1; D1 potentiator: -10; Eya2 inh: 4%; D1 antag: -37*; USP2a inh: 2%; GALK inhibitor: 3%

What do the screens show for `CN(C)CCNS(=O)(=O)c1ccc(N2CCN(c3ccc(F)cc3)CC2)c([N+](=O)[O-])c1`?
D1 agonist: 59*; D1 potentiator: -8; Eya2 inh: -8%; D1 antag: -49*; USP2a inh: 2%; GALK inhibitor: -1%

How did COC(=O)c1cc(C)nc2c1c(=O)nc(SCc1cccc(C)c1)n2C1CC1 do in these assays?
D1 agonist: 3; D1 potentiator: 0; D1 antag: -1

How did COc1ccc(-c2nc(-c3ccc(Br)o3)no2)cc1OC do in these assays?
D1 agonist: 0; D1 potentiator: 0; Eya2 inh: 12%; D1 antag: -9; USP2a inh: 0%; GALK inhibitor: 1%

Results for Cc1cc(N2CCN(C)CC2)nc2ccc(NC(=O)c3ccccc3F)cc12 ?
D1 agonist: 0; D1 potentiator: -4; Eya2 inh: -15%; D1 antag: -42*!; USP2a inh: 1%; GALK inhibitor: -2%

Results for CCOc1cc2[nH]c(=S)n(C3CCN(Cc4ccccc4)CC3)c(=O)c2cc1OCC ?
D1 agonist: 2; D1 potentiator: -3; Eya2 inh: -6%; D1 antag: 6; USP2a inh: 4%; GALK inhibitor: -1%

What do the screens show for `Cc1ccc(CNCc2c(C(=O)O)c(C)n(Cc3ccc(C)cc3)c2C)cc1`?
D1 agonist: 3; D1 potentiator: -1; D1 antag: 8

Results for COc1cccc(-c2nc(C(N)=O)c3c(n2)n(-c2ccc4c(c2)OCO4)c(=O)n3C)c1OC ?
D1 agonist: 0; D1 potentiator: -1; D1 antag: 13

Results for CC1=CC(c2ccccc2)n2nnnc2N1 (configuration not stated) ?
D1 agonist: 5; D1 potentiator: -5; Eya2 inh: 4%; D1 antag: -35*; USP2a inh: 0%

What do the screens show for `CCOc1ccc(-n2c(Cc3ccccc3)nnc2SCc2nc(-c3ccccc3C)no2)cc1`?
D1 agonist: 32*; D1 potentiator: -1; D1 antag: -1

How did O=C(c1cc2ncc(CCCl)cn2n1)N1CCCCCC1 do in these assays?
D1 agonist: 2; D1 potentiator: -4; Eya2 inh: 6%; D1 antag: -48*; USP2a inh: -2%

What do the screens show for `CN1CCCc2cc3c(C(F)(F)F)cc(=O)oc3nc21`?
D1 agonist: 53*; D1 potentiator: -1; Eya2 inh: -7%; D1 antag: 2; USP2a inh: 6%; GALK inhibitor: 0%

What do the screens show for `CCC(C)NCCOCCOc1ccc(C)cc1Br` (configuration not stated)?
D1 agonist: 15; D1 potentiator: -8; Eya2 inh: -10%; D1 antag: 7; USP2a inh: -2%; GALK inhibitor: 2%

How did Cc1cccc(NC(=O)Cn2c(=O)oc3cc(S(=O)(=O)NCc4ccccc4)ccc32)c1 do in these assays?
D1 agonist: 4; D1 potentiator: -4; D1 antag: -35*

Results for CCN1CCN(CCCNC(=O)c2ccc3nc(Cc4ccc(OC)cc4)oc3c2)CC1 ?
D1 agonist: 5; D1 potentiator: 0; D1 antag: -1

How did O=C(Nc1nnc(SCc2ccccn2)s1)C1CC(=O)N(c2ccccc2)C1 (configuration not stated) do in these assays?
D1 agonist: 2; D1 potentiator: -10; Eya2 inh: -2%; D1 antag: -78*; USP2a inh: 3%; GALK inhibitor: 1%

Assay outcomes as filed in PubChem BioAssay.
